High-throughput results: PubChem BioAssay, National Center for Advancing Translational Sciences (NCATS)
RE007 growth inh – less growth of the S. pombe RE007 Vpr strain; AID 651644; hit rate 0.21% among 360,000; Potency, µM (top dose mostly 92.2 µM), for the others: at the highest dose activity change, negative = less growth, most hits filed as inhibitors; S. pombe RE007 Vpr strain, BacTiter-Glo ATP luminescence, 24 h; active = well fitted falling curve with a large enough effect; inconclusive = small, poorly fitted or top-dose-only effect; inactive = no such curve, though single readings can be large or run the other way; also: potency is read from the fitted curve at half-maximal effect; % is scaled to controls: 0 for no effect and ±100 for the full control effect; nearly all actives have a fitted effect of over 50% in size
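Fission yeast strain RE007, carrying one chromosomally integrated HIV-1 vpr copy, was seeded at OD 0.01 in PMG+AL medium with 23 nL pinned compound. After 24 h at 30 °C and 99% humidity, viability was read by BacTiter-Glo luminescence.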
LmPK inhibitor – inhibitors of Leishmania mexicana pyruvate kinase; hit rate 0.37% among 290,000; Q27686; Potency, µM (titrated, usually from 57.5 µM), for inactives: at the top dose activity change, negative = inhibition, hits mostly inhibitors; purified LmPK, Kinase-Glo ATP luminescence, 1 h; AID 1721; also: potency is read from the fitted curve at half-maximal effect; % is scaled to controls: 0 for no effect and ±100 for the full control effect
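ATP generated from ADP (0.1 mM) and PEP (0.5 mM) by 0.1 nM LmPK over 1 h at room temperature (pH 7.2 imidazole buffer) was detected by coupled luciferase luminescence. Values were normalized to uninhibited and no-enzyme wells.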
Tb PYK inh – inhibitors of Trypanosoma brucei pyruvate kinase | Q57TT1 | TbPYK enzyme, Kinase-Glo Plus ATP luminescence, 45 min | Potency, µM (highest dose often 76.8 µM), without a hit: at the top dose activity, negative = inhibition, hits mostly inhibitors | hit rate 0.12% among 410,000 | AID 624173; also: potency is read from the fitted curve at half-maximal effect; % is scaled to controls: 0 for no effect and ±100 for the full control effect; nearly all actives have a fitted effect of over 50% in size
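T. brucei PYK with substrate was exposed to pin-transferred compounds across a concentration series, then started with 130 uM ADP (final). After 45 min at room temperature, Kinase-Glo Plus luminescence was read, normalized and curve-fitted.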
Cycloheximide cs – counter-screen hit for Shiga toxin inhibitors, cycloheximide. max response, %. hit rate 12% among 300,000. cell reporter, cycloheximide protein synthesis inhibition counterscreen. AID 2314; in the data active = max response mostly above about 13%, no sharp cut-off; inactive = mostly below about 14%; also: read at 38.3 µM for the half of the compounds with a filed dose; 0% is about no effect
Giardia FBPA inh – inhibitors of Giardia lamblia fructose-1,6-bisphosphate aldolase; A8B2U2; purified Giardia FBPA; Potency, µM (doses to about 59.6 µM), for inactives: at the top dose activity, negative = inhibition, actives largely listed as inhibitors; hit rate 0.71% among 290,000; also: potency is read from the fitted curve at half-maximal effect; % is scaled to controls: 0 for no effect and ±100 for the full control effect; nearly all actives have a fitted effect of over 55% in size
Target sequence (A8B2U2 whole entry, looked up): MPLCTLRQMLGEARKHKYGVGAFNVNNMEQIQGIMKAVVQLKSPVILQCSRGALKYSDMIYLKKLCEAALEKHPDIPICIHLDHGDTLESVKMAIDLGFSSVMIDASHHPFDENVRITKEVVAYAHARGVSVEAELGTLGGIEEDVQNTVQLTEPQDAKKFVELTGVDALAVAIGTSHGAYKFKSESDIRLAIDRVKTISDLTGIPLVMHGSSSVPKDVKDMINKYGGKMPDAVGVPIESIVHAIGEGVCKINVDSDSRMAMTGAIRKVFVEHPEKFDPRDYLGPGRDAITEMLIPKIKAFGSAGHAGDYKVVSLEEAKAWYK
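Giardia FBPA (40 nM reagent) was preincubated 10 min at RT with compound (up to 57.5 uM final), then substrate plus GAPDH/TPI/NAD/arsenate coupling system with diaphorase/resazurin was added; resorufin fluorescence (525/598 nm) was read after 20 min.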
Shiga inhibitor – blocks Shiga toxin action in Vero cells; hit rate 9.2% among 290,000; inhibition, % at 38.7 µM; Vero cells, Shiga toxin protein synthesis inhibition reporter; in the data active = inhibition mostly above about 28%, no sharp cut-off; inactive = mostly below about 43%; also: 0% is about no effect
Numbers without * were called inactive; ? = inconclusive; . = no result shown; + = active, no number. The sample as a whole holds a higher share of hits than the screen did. Unless noted, calls follow the shape of the dose curve; as a rule, active = well fitted curve in the direction sought with a large enough effect; inconclusive = small, poorly fitted or top-dose-only effect, or another doubt; inactive = no such curve, though single readings can be large; an effect the other way counts as inactive or inconclusive.

SMILES	RE007 growth inh	LmPK inhibitor	Tb PYK inh	Cycloheximide cs	Giardia FBPA inh	Shiga inhibitor
CC(=O)c1ccc(NC(=O)c2ccn[nH]2)cc1	-3%	?	-26%	35*	10%	65*
C#CCCOC(=O)Nc1ccccc1	-9%	-1%	4%	+	-1%	22
Cc1nc(C(F)(F)F)ccc1C(=O)NCC(O)c1ccccc1 (configuration not stated)	-10%	5%	-24%	45*	12%	71*
O=C(O)c1ccc(NCc2nc3ccccc3n2Cc2ccccc2)cc1	-2%	-6%	-1%	-2	17%	-5
Cc1ccc(NC(=O)Nc2ccc3c(c2)CCC3)cc1	5%	0%	3%	48*	.	54*
Cc1ccc(C2=Nc3ccccc3NC(C)(c3ccc(C)o3)C2)o1 (configuration not stated)	-16%	-4%	-5%	60*	-12%	82*
COc1cccc(C(=O)Nc2cccc(NC(=O)c3cccs3)c2)c1	-1%	-1%	-3%	11*	-1%	19
CCOc1ccc(NC(=O)c2ccc(CNc3c(NC4CCCCC4)c(=O)c3=O)cc2)cc1	5%	2%	0%	-5	2%	-6
Cc1ccc(-c2nc3cc(N)ccc3o2)cc1	-23%	?	-3%	25*	-1%	68*
Cc1ccccc1NC(=O)CN(C)S(=O)(=O)c1cccs1	-4%	1%	-2%	9	-2%	-4
O=C(CCc1ccccc1)Nc1ccc(Cl)cn1	41%	0%	4%	46*	-7%	134*
COc1ccc(N2CCN(c3csc4ccccc4c3=O)CC2)cc1	.	.	2%	.	.	.
O=C(O)c1ccc(-c2ccccc2Cl)o1	-6%	-11%	4%	-2	8%	20
Cc1ccc(/C=C2/C(=O)NC(=O)N(C)C2=O)cc1	-9%	7%	-26%	-2	-3%	13
Cc1ccc2c(CN(C)Cc3ccc(OC(F)F)cc3)cc(=O)oc2c1C	-3%	-1%	-1%	6	1%	28
COc1ccc(Nc2oc(-c3ccc(Cl)cc3)nc2C#N)cc1	-8%	1%	0%	30*	3%	84*
CNCc1cn2cc(Cl)ccc2n1	13%	0%	5%	-1	9%	6
CCOc1ccc(NC(=O)C2CCN(c3nnc(-n4c(C)ccc4C)s3)CC2)cc1	.	.	-1%	.	.	.
CCOc1cc(CNC(=O)c2cc(-c3ccc(Cl)s3)nc3ccccc23)ccc1OC	.	.	0%	.	.	.
CO/N=C(/C(=O)N[C@@H]1C(=O)N2C(C(=O)O)=C(CSc3cnns3)CS[C@H]12)c1csc(N)n1	.	.	-3%	.	.	.
COc1cc(/C=N/Nc2ccc(Cl)c(C(=O)O)c2)ccc1OC(=O)c1ccccc1F	10%	11%	-8%	29*	-4%	70*
O=C(COc1ccc(F)cc1)NCc1ccc2c(c1)CCN2C(=O)c1ccccc1	.	.	-4%	.	.	.
CCCN1C=CC(=C/C=C(\C#N)C(=O)OCC)C=C1	.	-5%	.	28*	-20%	93*
Cc1cccc(NC(=O)CN2C(=O)N/C(=C\c3ccc(-c4cccc(C(=O)O)c4)o3)C2=O)c1	2%	13%	-27%	54*	-6%	174*
COc1ccc(NC(=O)CC2CCCC2)cc1OC	4%	-4%	-1%	15	.	-5
SMILES	RE007 growth inh	LmPK inhibitor	Tb PYK inh	Cycloheximide cs	Giardia FBPA inh	Shiga inhibitor
Cc1ccc2cccc(NC(=O)c3ccc(-c4cc(Cl)ccc4Cl)o3)c2n1	.	.	-4%	.	.	.
Cc1ccc(CCNC(=O)C23C[C@H]4C[C@@H](C2)CC(n2nnc(C)n2)(C4)C3)cc1	-2%	-1%	-6%	41*	3%	59
CC(C)C[C@@H](CSc1ccccc1)N1CCN(C)CCC1=O	-1%	0%	2%	18*	1%	24
C(=N\Nc1nc2ccccc2[nH]1)/C1CCCCC1	-11%	-12%	-2%	61*	4%	114*
CCc1cccc(C)c1NC(=O)Cn1ccn(Cc2ccc(Cl)cc2)c(=O)c1=O	.	.	-3%	.	.	.
Cc1ccc(OCCCn2c(-c3ccc(Cl)cc3)nc3ccccc3c2=O)c(C)c1	.	.	2%	.	.	.
